In PubChem BioAssay AID1851 (National Center for Advancing Translational Sciences (NCATS), 2009):
Values joined by “and” are separate entries in the source; they are usually repeats but may differ in a detail not shown here. Equal values may be shown once. In all, about 16,000 compounds went through this assay and about 5,800 (36%) were called active. Not shown: some 23% with an inconclusive outcome. This is one part of the list. A number with no mark means an inactive call. Calls follow the shape of the dose curve; as a rule, active = well fitted curve in the direction sought with a large enough effect; inconclusive = small, poorly fitted or top-dose-only effect, or effect the other way; inactive = no such curve, though single readings can be large or run the other way.

molecular target: Cytochrome P450 2C19 (Homo sapiens) (UniProt P33261); test: Cytochrome panel assay with activity outcomes; conditions: recombinant CYP, pro-luciferin dealkylation, luminescence, p450-cyp2c19; series mostly up to 57.1 µM; activity, negative = inhibition: at the top concentration
Sequence (P33261 whole entry, looked up): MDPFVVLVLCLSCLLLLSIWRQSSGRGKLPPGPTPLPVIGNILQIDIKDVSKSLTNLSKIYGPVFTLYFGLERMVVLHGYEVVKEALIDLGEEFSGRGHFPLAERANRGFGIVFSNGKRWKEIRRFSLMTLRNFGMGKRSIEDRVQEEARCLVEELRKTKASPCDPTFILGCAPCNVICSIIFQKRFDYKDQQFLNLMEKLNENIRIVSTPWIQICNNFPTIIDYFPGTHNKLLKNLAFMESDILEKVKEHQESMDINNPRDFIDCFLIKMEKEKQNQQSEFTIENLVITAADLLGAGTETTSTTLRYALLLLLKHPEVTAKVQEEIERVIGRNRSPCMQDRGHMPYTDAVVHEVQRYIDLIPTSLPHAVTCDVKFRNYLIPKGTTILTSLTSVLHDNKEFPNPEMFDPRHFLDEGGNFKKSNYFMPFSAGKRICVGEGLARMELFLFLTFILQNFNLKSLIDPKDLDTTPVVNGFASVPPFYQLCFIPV
% is scaled to controls: 0 for no effect and ±100 for the full control effect.

Row | SMILES | AC50 | activity, negative = inhibition
1 | CN(C)c1ncc2nc(-c3cccs3)c(=O)n(Cc3cccs3)c2n1 | – | -12.8%
2 | CC1(C)S[C@@H]2[C@H](C(=O)O)N=C(Cc3ccccc3)N2[C@H]1C(=O)O | – | 28.2% [at 11.4 µM]
3 | COC(=O)[C@@]1(Cc2ccccc2)[C@H]2c3cc(C(=O)N(C)C)n(Cc4ccsc4Br)c3C[C@H]2CN1C(=O)c1ccccc1 | 2 µM (active) | –
4 | O=c1[nH]c(SCc2ccccc2[N+](=O)[O-])nc2nc[nH]c12 | – | 23.8% [at 11.4 µM]
5 | COc1ccc(CNc2ccnc(-c3c(C)noc3C)n2)c(OC)c1 | 1.58 µM (active) | –
6 | Nc1c(S(=O)(=O)c2ccccc2)c2nc3ccccc3nc2n1Cc1ccco1 | 7.08 µM (active) | –
7 | Cc1ccc(C(=O)Oc2cc(C)n(C)c(=O)c2)cc1 | – | -24.2%
8 | Cc1cc(NC(=O)c2ccc(S(=O)(=O)N(C)C)cc2)n(-c2ccccn2)n1 | – | 4.21%
9 | NS(=O)(=O)c1cc2c(cc1Cl)N[C@@H](CC1CCCC1)NS2(=O)=O | – | -18.8% [at 25.6 µM]
10 | Cc1cc(C(C#N)c2cccc(Cl)c2)n2ncnc2n1 (stereo not drawn) | 28.2 µM (active) | –
11 | CN(CCOc1ccc(C[C@H](Nc2ccccc2C(=O)c2ccccc2)C(=O)O)cc1)c1ccccn1 | 3.98 µM (active) | –
12 | COc1cccc(-c2cncnc2N(C)Cc2ccco2)c1 | 7.94 µM (active) | –
13 | O=C(c1cc(C(F)(F)F)cc(C(F)(F)F)c1)N1CCC2(CC1)CN(c1ccccn1)C2 | – | 1.83%
14 | Cc1ccc2c(c1)C(=O)[C@@]1(O)CCN(c3ccccc3)C1=N2 | 7.94 µM (active) | –
15 | O=C(NCCN1CCN(Cc2ccccc2)CC1)C1CC(=O)N(C2CCCC2)C1 (stereo not drawn) | – | -9.63%
16 | O=Nc1ccc(NOC(=O)c2ccc(Br)cc2)cc1 | – | -12.5%
17 | CN(C)Cc1ccccc1-c1nc(N(C)Cc2ccco2)c2ccccc2n1 | – | -26.2%
18 | O=c1cc(N2CCN(c3cccc(Cl)c3)CC2)[nH]c(=O)n1C1CCCCC1 | 2.51 µM (active) | –
19 | CCCCn1c(SCC(=O)N2CCCC2)nc2c1c(=O)n(C)c(=O)n2C | – | -31.9%
20 | O=C(O)c1ccccc1N[C@H](c1ccccc1)c1ccc2cccnc2c1O | 3.98 µM (active) | –
21 | COCC(=O)N1CCC2(CC1)CN(C(=O)Nc1ccc(OC)cc1)C2 | – | 6.33%
22 | C/C(CCC(=O)OC[C@@H]1O[C@H](C#Cc2ccccc2)C=C[C@@H]1Oc1ccc(C)cc1)=N/O[C@@H](C)c1cn([C@H](CO)Cc2ccccc2)nn1 | 3.98 µM (active) | –
23 | CO[C@@H]1COC(=O)C/C=C\[C@H](C)COC(=O)[C@H](Cc2ccccc2)NC(=O)C/C=C\[C@H]1C | 2.51 µM (active) | –
24 | Cc1ccc(C(=O)O)cc1N1C(=O)c2cccc3cc(Br)cc(c23)C1=O | 14.1 µM (active) | –

Row | SMILES | AC50 | activity, negative = inhibition
25 | CCNC(=S)N1CC(C)OC(C)C1 (stereo not drawn) | – | 13.7%
26 | CCn1c(=O)cc(OCC(=O)Nc2cccnc2)c2ccccc21 | inactive | –
27 | Cc1ncn(-c2ccccc2O)c1C | – | -11% [at 11.4 µM]
28 | Cc1ccc(OCC(=O)Nc2ccccc2N2CCOCC2)c(C)c1 | 3.98 µM (active) | –
29 | O=C(CSc1nnc2c(n1)[nH]c1ccc(F)cc12)OCc1ccccc1 | 0.398 µM (active) | –
30 | Cc1nc2c(OCc3ccccc3)cccn2c1CC#N | – | -11.3%
31 | Cc1ccc(S(=O)(=O)O[C@H]2C[C@@H](C(C)(C)C)CC[C@@H]2c2ccccc2)cc1 | 3.16 µM (active) | –
32 | O=c1[nH]c2ccccc2c2ccccc12 | – | -30.4%
33 | Cc1cc(NC(=O)CSc2ccc3nnc(-c4ccc(F)cc4)n3n2)no1 | – | -26.1%
34 | CC(C)NCCOCCSc1ccc(Cl)cc1 | 15.8 µM (active) | –
35 | O=C(CCN1C(=O)c2ccccc2C1=O)NC(=S)Nc1cccc(Cl)c1 | 4.47 µM (active) | –
36 | Cc1ccc(/C(C#N)=C/c2cccc([N+](=O)[O-])c2)cc1 | – | 8.97% [at 11.4 µM]
37 | COc1ccccc1CNc1ncnc2ccc(-c3ccccc3OC)cc12 | 3.16 µM (active) | –
38 | O=C(Cn1nnc(-c2ccccc2)n1)OCc1ccccc1 | 3.98 µM (active) | –
39 | Cc1cc2c(nc1C)CCCN2C[C@H](O)CN1CCCc2nc(-c3ccc(Br)cc3)ccc21 | – | -41.3% [at 11.4 µM] and -36.7% [at 11.4 µM]
40 | c1ccc2cc(C3=NCCN3)ncc2c1 | – | -35.7%
41 | CC(C)c1cc(C(F)(F)F)nc(NNc2nc(C(C)C)cc(C(F)(F)F)n2)n1 | 2.51 µM (active) | –
42 | COCC(=O)N1CCC[C@@]2(CCN(C(=O)Nc3cccc(F)c3)C2)C1 | – | 17.5%
43 | O=C(CN1CCCC1)N/N=C/c1ccc(-c2cccc(Cl)c2)o1 | 22.4 µM (active) | –
44 | O=C(c1cc(C(F)(F)F)cc(C(F)(F)F)c1)N1CCC2(CC1)CN(c1ccncc1)C2 | – | -19.3%
45 | CCn1c(O)c(/C=N/N=C2CCCC2)c2ccc(C3=NNC(=O)CC3)cc21 | – | -24.3%
46 | Cc1nc2cnc(N(C)C)nc2n(-c2ccccc2)c1=O | – | 5.33%
47 | CCCCOc1ccc(/C=C/C(=O)NCCc2nc3ccccc3[nH]2)cc1 | 3.98 µM (active) | –
48 | COc1ccc(C(=O)N2CCC3(CCN(Cc4cc(C(F)(F)F)cc(C(F)(F)F)c4)CC3)CC2)cc1 | – | -12.6%
